Out of some 13,000 compounds screened, about 3,200 (25%) showed an effect of 50% or more. Some of the results follow.
tested on: P. falciparum stage V gametocytes; parameters: BacTiter-Glo ATP luminescence viability of purified stage V gametocytes in 384-well plates, per cent inhibition versus DMSO; details: 48 h, 5 µM; inhibitor

Row | SMILES | % Inhibition [%]
1 | COc1ccc(CCn2c(=N)c(C(=O)NCc3ccccc3)cc3c(=O)n4ccccc4nc32)cc1 [TCMDC-124472] | 34.54
2 | NCC(=O)Nc1cccc(Nc2nccc(-c3c(-c4cccc(NC(=O)c5ccccc5)c4)nn4ccccc34)n2)c1 [TCMDC-135671] | -11.23
3 | COc1ccc2nc(C)cc(NN=Cc3ccc(Cl)cc3)c2c1 [TCMDC-123971] | 99.29
4 | O=C(O)c1ccc(OCOCOc2ccc(C(=O)O)c(O)c2)cc1O [TCMDC-131764] | 13.72
5 | CC[C@H](NC(=O)c1c(CN2CCC(N3CCCCC3)CC2)c(-c2ccccc2)nc2cc(O)ccc12)c1ccccc1 [TCMDC-140381] | 13.93
6 | NC1=NC(Cc2ccccc2)N(c2ccc(Cl)cc2)C(N)=N1 (stereo not drawn) [TCMDC-131291] | 0.2754
7 | Cc1cccc2[nH]c(-c3ccc(-c4cccc(NC(=O)c5cccc(C(N)=O)c5)c4)cc3)nc12 [TCMDC-132197] | 5.465
8 | CCCc1cc(Cc2cnc(N)nc2N)cc(CCC)c1OCCCCC(=O)OC [TCMDC-137290] | -38.14
9 | CCCCCC(=O)N1CCOC(CCN2CCC(c3ccccc3)CC2)(c2ccc(Cl)c(Cl)c2)C1 (stereo not drawn) [TCMDC-135328] | -33.56
10 | Cc1ccc(CNC(=O)c2ccc(CN3CCCN(Cc4ccsc4)CC3)cc2)cc1 [TCMDC-136451] | 11.88
11 | CN1CCC(NCc2ccc(-c3ccc(S(=O)(=O)NCc4ccccc4)s3)cc2)CC1 [TCMDC-132231] | 68.61
12 | O=C(Nc1nccs1)c1sc2ccccc2c1O [TCMDC-124521] | -6.294
13 | CCCCN1CC[C@@H](CCC(O)c2cc(OCCC)nc3ccc(OC)cc23)[C@@H](CC)C1 (stereo partly drawn) [TCMDC-131499] | 36.19
14 | CN(c1ccccc1C(=O)Nc1ccccc1Oc1ccccc1)S(=O)(=O)c1ccccc1 [TCMDC-125092] | -61.36
15 | CC(C)(CN)c1nc(-c2ccc(Br)c(O)c2)c(-c2ccncc2)[nH]1 [TCMDC-140680] | -59.77
16 | COc1ccc2nccc(N3CCN(CCNCc4ccc5c(n4)NC(=O)CO5)CC3)c2c1.Cl [TCMDC-141961] | 30.82
17 | COc1ccc(NC(=O)Nc2cccc(-c3cccc(-c4nc5c(C)cccc5[nH]4)c3)c2)cc1 [TCMDC-133247] | -12.94
18 | COc1ccc(CN(C2CC2)C(C)C(=O)c2[nH]c(C)c(C(C)=O)c2C)cc1 (stereo not drawn) [TCMDC-125037] | 53.61
19 | CCc1c[nH]c2c(N3CCCS3(=O)=O)cc(C(=O)N[C@@H](Cc3ccccc3)[C@H](O)CNC(C)(C)c3cccc(C(F)(F)F)c3)cc12 [TCMDC-135172] | 20.21
20 | O=C(Nc1ccc(OC2CCN(Cc3ccc(F)cc3)CC2)c(Cl)c1)c1ccccc1 [TCMDC-133751] | 2.198
21 | COc1cc2nc(C)nc(Nc3ccc(Oc4ccccc4)cc3)c2cc1OC [TCMDC-131940] | 0.7535
22 | CC1(C)N=C(N)N=C(N)N1OCCCOc1cc(Cl)cc(Cl)c1 [TCMDC-131790] | 16.66
23 | NC(=O)c1cccc(C(=O)Nc2cccc(-c3cccc(-c4nc5ccc(C(F)(F)F)cc5[nH]4)c3)c2)c1 [TCMDC-132199] | -28.51

Row | SMILES | % Inhibition [%]
24 | CN(C)CCN(C)Cc1ccc(-c2cccc(-c3nc4ccccc4[nH]3)c2)cc1 [TCMDC-132567] | 5.675
25 | OC1CCCN(Cc2ccc(-c3cccc(-c4nc5ccccc5[nH]4)c3)cc2)C1 (stereo not drawn) [TCMDC-133836] | -1.76
26 | C=CCn1cc(C2CCN(CCCCNC(=O)c3sc(-c4ccc(C(F)(F)F)cc4)nc3CO)CC2)c2cc(OC)ccc21 [TCMDC-138828] | 92.56
27 | CN(c1cc(NC(=O)c2cccs2)ccn1)C1CCN(Cc2ccccc2)CC1 [TCMDC-135006] | 1.42
28 | Cc1sc2nc(CSc3ccccc3)nc(N3CCN(CC(=O)NC4CC4)CC3)c2c1C [TCMDC-125266] | 47.29
29 | O=C(Nc1ccc(F)cc1F)NC1CCN(c2ccnc3cc(Cl)ccc23)C1 (stereo not drawn) [TCMDC-133658] | -14.22
30 | O=C(/C=C/c1cccc(Cl)c1)NCCCCCN1CCC(c2c[nH]c3ccccc23)CC1 [TCMDC-139211] | 97.27
31 | COc1cc2nc(N3CCN(C(=O)c4ccc(N(C(=O)OC(C)(C)C)C(=O)OC(C)(C)C)cc4)CC3)nc(N)c2cc1OC [TCMDC-131899] | 9.334
32 | Cc1cccc2[nH]c(-c3ccc(-c4cccc(CNCCN(C)C)c4)cc3)nc12 [TCMDC-132682] | 17.36
33 | C=CCOC(=O)N1CCC(CNCc2ccc(-c3ccc(-c4nc5ccccc5[nH]4)s3)cc2)C1.O=C(O)C(F)(F)F (stereo not drawn) [TCMDC-133037] | -14.35
34 | COC(=O)Nc1cc(C(F)(F)F)ccc1N1CCC(CNS(=O)(=O)c2ccc(OC)cc2)CC1 [TCMDC-134157] | 29.26
35 | CC(C)N1CCCN(C(=O)C2CCN(c3ccc(C(=O)N4CCCC4)cn3)CC2)CC1 [TCMDC-135636] | 39.57
36 | CCC(CC)CN1C(=O)C(C)(c2ccccc2)N=C1N (stereo not drawn) [TCMDC-137051] | 1.821
37 | Cc1ccccc1C1CCN(c2ccc(NC(=O)c3ccc(Cl)nc3)cc2)CC1 [TCMDC-134586] | 25.08
38 | CC(C)(C)OC(=O)n1cc(C2CCN(CCCC34CCCc5cccc(c53)NC4=O)CC2)c2ccncc21 (stereo not drawn) [TCMDC-140392] | 2.693
39 | COC(=O)c1ccc(CC(C)NCC(O)c2cccc(OCc3ccccc3)c2)cc1 (stereo not drawn) [TCMDC-131486] | 29.25
40 | Cc1cc(NC(=O)Nc2ccc3ncccc3c2)c2ccccc2n1 [TCMDC-139829] | -30.57
41 | CN1CCC(NCc2cccc(-c3cnc(NCc4ccccc4)nc3)c2)CC1 [TCMDC-134119] | 58.9
42 | Nc1nc2c(ncn2COC2COP(=O)(O)OC2)c(=O)[nH]1 (stereo not drawn) [TCMDC-138021] | 10.06
43 | Cc1ccc2[nH]c(-c3ccc(C(=O)NCc4ccc(Cl)c(Cl)c4)cc3)nc2c1C [TCMDC-140450] | 11.51
44 | Cc1cc(C(=O)CN2C(=O)NC3(CCOc4ccccc43)C2=O)c(C)n1Cc1ccco1 (stereo not drawn) [TCMDC-125252] | 14.93
45 | COc1cccc2c1CCN(CCN1CCC(NC(=O)c3ccc(-c4cccc(Cl)c4Cl)cc3)CC1)C2 [TCMDC-135476] | 76.97
46 | c1ccc2c(NCCCCCCNc3ccnc4ccccc34)ccnc2c1 [TCMDC-137913] | 91.15

Row | SMILES | % Inhibition [%]
47 | Cc1cccc(CC(N)=NCCCCCCN=C(N)Cc2cccc(C)c2)c1 [TCMDC-138135] | -14.49
48 | COc1ccccc1-c1ccc(CNC(=O)C(CN2CCN(C)CC2)c2ccccc2)cc1 (stereo not drawn) [TCMDC-136897] | 12.07
49 | Cc1cc(C)cc(OCC(O)CN(Cc2cc(Cl)cc(Cl)c2)C(=O)Nc2ccc(Cl)cc2)c1 (stereo not drawn) [TCMDC-141475] | 25.73
50 | Cc1cc(N[C@@H](Cc2ccccc2)C(=O)Nc2ccccc2)nc(NCCN2CCCC2)n1 [TCMDC-134925] | 33.54
51 | NC1=NC(c2ccccc2)(c2ccccc2)C(=O)N1Cc1ccc(-c2cccnc2)cc1 [TCMDC-136999] | -17.43
52 | Fc1ccc2nc(-c3ccc(-c4ccc(CNCCc5ccncc5)cc4)s3)[nH]c2c1 [TCMDC-132848] | -14.58
53 | CO/C(=C\C=C\c1cc2cc(Cl)c(Cl)cc2[nH]1)C(=O)NC1CC2CCCC(C1)N2C (stereo not drawn) [TCMDC-139067] | 19.33
54 | Nc1nc(N)c2cc(S(=O)(=O)c3ccc4ccccc4c3)ccc2n1 [TCMDC-137192] | 3.776
55 | Cc1cc(NCCCCCCCCNc2cc(C)nc3ccccc23)c2ccccc2n1 [TCMDC-137746] | 113.6
56 | CCCCC1(NC(=O)[C@@H](Nc2ccc(C#N)c3ccccc23)C2CCCCC2)CCCCC1 [TCMDC-136636] | -65.73
57 | COc1ccc(Nc2cc(C)nc(NCc3ccc4c(c3)OCO4)n2)cc1 [TCMDC-136332] | 81.18
58 | N/C(=N\c1cccc(Cc2ccc([N+](=O)[O-])cc2)n1)Nc1ccccc1 [TCMDC-138952] | 90.6
59 | CC(CN1CCN(C)CC1)C(=O)Nc1ccc(-c2csc(-c3nc4ccccc4[nH]3)c2)cc1 (stereo not drawn) [TCMDC-132391] | 31.65
60 | OCC(c1ccccc1)n1c(COc2ccc(Cl)cc2)nc2c(OCCCN3CCCCC3)cccc21 (stereo not drawn) [TCMDC-138596] | 103.2
61 | Fc1cccc(Nc2nc(NCc3ccc4ccsc4c3)nc(Nc3cccc(F)c3)n2)c1 [TCMDC-135140] | 55.41
62 | Cc1nc(-c2ccc(-c3ccc(C(=O)Nc4ccc(I)c(OCCN5CCCC5)c4)cc3)c(C)c2)no1 [TCMDC-139109] | 57.83
63 | CCCCCN1CCCC1CNS(=O)(=O)c1ccc(C(=O)Nc2ccc(C(F)(F)F)cc2)cc1 (stereo not drawn) [TCMDC-133682] | -15.48
64 | N#Cc1cc(N(CCCOc2cccc(OC(F)(F)F)c2)Cc2ccccc2C(F)(F)F)ccc1C(F)(F)F [TCMDC-132783] | -11.19
65 | c1ccc2c(NCCc3c[nH]cn3)c3ccccc3nc2c1 [TCMDC-124424] | 5.484
66 | N=C(N)c1cc(Br)cc(NC(=O)Nc2cc(Br)cc(C(=N)N)c2)c1 [TCMDC-124180] | -21.96
67 | COC(=O)C(C)NCC(=O)c1ccccc1 (stereo not drawn) [TCMDC-131767] | 45.43
68 | NC(=O)Nc1ccc2cn[nH]c2c1 [TCMDC-131601] | 13.14
69 | CCN1CCN(c2cc(C)c3cc(NC(=O)c4cncc(Br)c4)ccc3n2)CC1 [TCMDC-125571] | -6.09

Source: paper PMC4552634, “A New Set of Chemical Starting Points with Plasmodium falciparum Transmission-Blocking Potential for Antimalarial Drug Discovery” (PLoS ONE, 2015)
